Screening results deposited in PubChem BioAssay by several laboratories.
LGR2 antag = inhibitors of bursicon-induced Drosophila LGR2 receptor cAMP signaling. HEK293 LGR2, CRE-luciferase, bursicon-stimulated, 4 h. inhibition, % at 9.99 µM. hit rate 0.35% among 380,000. AID 720647;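 active = drop in luminescence signal, shown as inhibition above about 50% in the replicate tests, limit read from the data, passing the limit was not always enough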;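 note: agonist challenge used bursicon conditioned medium at about half maximal strength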
HSF1 inh = HSF1 inhibition; activity change, negative = inhibition, % at 7.5 µM (by protocol); NIH3T3-HGL HSE-luciferase, MG132-induced, luminescence 8 h; active compounds read low; hit rate 0.77% among 300,000;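 active = more than half of replicate wells show activity change below -50%, luminescence cut by over half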;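 note: luciferase reports HSF-1 transcriptional activity via heat shock element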
HSF1 activator = increases HSF-1 driven luciferase reporter signal; NIH3T3-HGL HSF-1 luciferase reporter, MG132, 8 h; 100% = twice DMSO control signal; activation, % at 9 µM; hit rate 1.7% among 300,000; AID 504408;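 active = mean replicate activation of at least 50% with a set share of replicates each reaching 50%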
TROY NFkB inh = blocks TROY-dependent signaling in reporter cells. Q293 LMP1-TROYcd NF-kB luciferase reporter, 4 h. inhibition, % at 10 µM. hit rate 0.98% among 360,000. AID 1347056;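 active = compounds whose plate-normalised and pattern-corrected inhibition of the luciferase reporter signal at the single screening dose is 50% or more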
TWEAK Fn14 block = blocks TWEAK-Fn14 interaction in a reporter cell assay; TWEAK-stimulated Fn14 reporter cells, luciferase luminescence, 8 h; inhibition, % at 10 µM; hit rate 2% among 360,000; in the data active = inhibition above about 50%
EBV LMP1 NFkB = Epstein-Barr LMP1 NF-kappaB reporter inhibition. LMP1-induced NF-kappaB luciferase reporter cells, luminescence. hit rate 0.69% among 350,000. inhibition, % at 12.5 µM; in the data active = inhibition above about 41%
Numbers stand for hits; – = inactive; ? = inconclusive; · = no result given; ! = not active in a repeat. The list is not random: actives were taken first. Their share in the collection is about 3.6%.

SMILES	LGR2 antag	HSF1 inh	HSF1 activator	TROY NFkB inh	TWEAK Fn14 block	EBV LMP1 NFkB
N=c1oc2cc(O)ccc2cc1C(=O)Nc1nc2ccccc2s1	–	–	–	50	53	–
CCc1ccc(OCC(=O)O/N=C(\N)c2ccccn2)cc1	–	–	63.6	–	–	·
Cc1cc(C(=O)COc2ccccc2Cl)c(C)n1-c1ccc2c(c1)OCO2	·	–	–	–	–	–
Oc1c(Br)cc(/C=N/Nc2ccc(Cl)nn2)cc1Br	–	–	–	–	–	–
COc1cc(/C=N/NC(=O)c2cc(C)oc2C)ccc1O	–	-61.5	–	–	–	–
CC(C)C[C@H](NC(=O)C1(c2ccccc2)CCN(C(=O)[C@H]2CSCN2C(=O)OC(C)(C)C)CC1)C(=O)O	–	–	–	–	–	–
CC(=O)Nc1ccc(Nc2nc(-c3cc4ccccc4oc3=O)cs2)cc1	–	–	–	–	–	–
Cc1c(C(=O)NCc2ccc3c(c2)OCO3)oc2ccc(S(=O)(=O)N3CCCC3)cc12	·	–	–	–	–	–
O=C(Cc1c(Cl)cccc1Cl)Nc1cccc(S(=O)(=O)N2CCOCC2)c1	–	–	–	–	–	–
Cc1[nH]c2ccccc2c1C(=O)CSc1nc2cc(S(=O)(=O)N3CCCCC3)ccc2o1	·	–	–	–	55	–
CCCCC1CCC(c2nc(-c3ccccn3)no2)CC1 (stereo unspecified)	·	–	–	–	56	–
COc1ccc(C2=NN(C(=O)c3ccccc3)C(c3cccc([N+](=O)[O-])c3)C2)cc1 (stereo unspecified)	–	–	–	–	–	–
CC(C)c1ccc(/C=C/C(=O)n2nnc3ccccc32)cc1	·	–	83	–	–	–
C=CCOC(=O)C1=C(C)N=c2s/c(=C3\C(=O)N(CC(=O)O)c4ccccc43)c(=O)n2C1c1ccc(OC)cc1 (stereo unspecified)	–	–	–	–	58.5	–
COc1ccc(-c2cc3ccc(F)cc3cn2)cc1	63	·	·	–	50	–
COC(=O)c1sccc1N/N=C/c1cccc(OC)c1O	77	–	–	–	63	–
c1cc2c(cc1C1=NNC(=NC3CC3)SC1)OCCO2	55	–	–	89	104	84
CN(c1ncnc(N)c1[N+](=O)[O-])C1CCS(=O)(=O)C1 (stereo unspecified)	–	–	–	–	–	–
C=C1CC2(OC1=O)c1ccccc1CCc1ccccc12	76	60	60	51	–	–
COc1ccc(S(=O)(=O)NCc2ccco2)cc1C(=O)N1CCOCC1	–	–	–	–	–	–
O=C(Nc1nc(-c2cccs2)cs1)c1ccc(S(=O)(=O)N2CCCCC2)cc1	–	-61	–	–	59	–
Cc1cc(CNC(=O)COc2ccc(F)cc2F)c2ccccc2n1	–	–	–	–	–	–
Cc1noc(C)c1NC(=O)Nc1ccc2c(c1)C(=O)N([C@H](C)CO)C[C@H](C)[C@@H](CN(C)C(=O)Nc1cccc3ccccc13)OCCCC[C@H](C)O2	–	·	·	·	·	·
Cc1noc(C)c1NC(=O)Nc1ccc2c(c1)CC(=O)N([C@H](C)CO)C[C@@H](C)[C@H](CN(C)C(=O)Nc1ccccc1)O2	–	·	·	·	·	·
CCOc1cccc(-c2c(C(=O)N/N=C(\C)c3ccncc3)nnn2-c2nonc2N)c1	–	–	–	–	–	–
SMILES	LGR2 antag	HSF1 inh	HSF1 activator	TROY NFkB inh	TWEAK Fn14 block	EBV LMP1 NFkB
CC(=O)Oc1ccc(-c2csc(Nc3cccc(C)n3)n2)cc1	–	–	64.9	–	–	–
Cc1cccc(C(=O)NCN2CCN(c3ccccc3C#N)CC2)c1	–	·	·	–	–	82
COc1ccc(CCNCc2ccccc2N2CCCC2)cc1	–	–	–	–	–	–
COc1ccc(-c2cc(CCCC(=O)NCCc3ccc(OC)cc3OC)no2)cc1	·	–	62	–	–	–
C[C@@H]1CN([C@@H](C)CO)C(=O)c2cc(C#Cc3ccccn3)cnc2O[C@H]1CN(C)Cc1ccccc1	–	·	·	·	·	·
O=C(N/N=C/c1sc2ccccc2c1O)c1cccc2ccccc12	–	–	–	–	–	54
CN(C)/C=N/C(=S)Nc1ccc(F)cc1	·	–	–	·	88	–
CC(=O)c1cccc(NC(=O)CN2C(=S)NC(C)(C)CC2C)c1 (stereo unspecified)	–	-62	–	–	–	–
OCCN(Cc1ccccc1)Cc1ccccc1Cl	–	–	–	–	–	–
O=C(CC(Nc1ccc(F)cc1)C(=O)O)c1ccccc1 (stereo unspecified)	·	–	56	–	–	–
Cc1ccc(S(=O)(=O)Nc2ccc3c(c2)C(=O)N([C@@H](C)CO)C[C@H](C)[C@H](CN(C)Cc2ccc(Oc4ccccc4)cc2)O3)cc1	–	·	·	·	·	·
CO[C@H]1CN(C)C(=O)c2cc(NC(=O)CC(F)(F)F)ccc2OC[C@H](C)N(C(=O)C2CCCCC2)C[C@@H]1C	–	·	·	·	·	·
COc1ccc(NC(=O)N(C)C[C@H]2Oc3ccc(NS(=O)(=O)c4cn(C)cn4)cc3CC(=O)N([C@H](C)CO)C[C@@H]2C)cc1	–	·	·	·	·	·
CCN(CC)C(=O)c1ccc(S(=O)(=O)N2CCC(c3nc4ccccc4s3)CC2)cc1	·	–	–	–	–	–
C[C@@H]1CN([C@H](C)CO)C(=O)Cc2cc(NC(=O)Nc3ccccc3)ccc2O[C@H]1CN(C)C(=O)Nc1cccc2ccccc12	–	·	·	·	·	·
COc1ccc(NC(=O)N(C)C[C@@H]2Oc3ccc(NS(=O)(=O)c4cccs4)cc3CC(=O)N([C@H](C)CO)C[C@@H]2C)cc1	–	·	·	·	·	·
CC1=NNC(=O)/C1=C\c1cn(-c2ccccc2)nc1-c1ccccc1	105.9	–	?	89.7	106.4	–
Cc1sc2ncnc(N3CCC(C(=O)NNC(=O)COc4ccc(Cl)cc4)CC3)c2c1C	–	·	·	50	87	–
CN1CCN(c2ccc(Nc3ccnc4cc(Cl)ccc34)cc2)CC1	–	–	52	–	–	–
COc1ccccc1CN1[C@@H]2Cn3c(ccc(C4=CCCCC4)c3=O)[C@H]1[C@@H](C(=O)N(C)C)[C@@H]2CO	–	·	·	·	·	·
CCCc1nc(SCC(=O)NCc2ccco2)c2c(=O)n(C)c(=O)n(C)c2n1	–	–	–	–	–	66.5
O=C(Nc1ccc(C(=O)Oc2ccccc2)c(O)c1)c1ccccc1	–	–	–	–	–	–
COc1ccccc1NC(=O)CN1CCCCCC1	–	–	–	–	–	–
O=C(N[C@H]1CC[C@H](CCNC(=O)C2CCOCC2)O[C@H]1CO)c1ccncc1	–	·	·	·	·	·
COC(=O)/C(=C/c1ccc2c(c1)c1ccccc1n2C)NC(=O)c1ccccc1	–	–	72.8	–	–	–
O=C(c1cccc(F)c1)N1C[C@H]2[C@@H](c3ccccc31)[C@H](CO)N2C(=O)c1ccccn1	–	·	·	·	·	·
